molecular target: AMP-activated protein kinase, AMPK (Homo sapiens) (UniProt P54646+O43741+P54619+Q9UGJ0+Q9Y478+Q13131+Q9UGI9); experiment: AMP-dependent Kinase enzyme assay. An in vitro enzyme assay that detects ADP turnover that is directly proportional to AMPK activity. This uses naive AMPK that is activated during the assay with MK-8722; type: functional; design: scale not given: direction of the effect not stated beside the values; details: 30 µM

| Compound | Percent Effect |
| --- | --- |
| CC(c1nc(-c2ccccc2)no1)N1CCc2c(ncn2C2CC2)C1 (stereo not given) | 10.5% |
| Cc1cc(N(C)C)nc(N2CCn3c(nnc3C3CC3)C2)n1 | -2.99% |
| CNC(=O)c1cc(NC(=O)Nc2cnn(CC(C)C)c2)ccc1F | -5.42% |
| Cc1cccc(C)c1Nc1noc2c1CN(C(=O)c1ccnn1C)CC2 | 9.88% |
| Cc1ccccc1C(=O)NCC(=O)NCc1ccccn1 | 17.3% |
| Cc1cc(NCCc2nc(C)cs2)nc(-c2cccnc2)n1 | 5.81% |
| NC(=O)NC(CC(=O)N1CCc2sccc2C1)c1cccc(Br)c1 (stereo not given) | 13.9% |
| CC(C)c1nn(C)cc1CNCc1cccnc1N(C)C | 0.312% |
| CC(C)c1nc(CSc2nnc(C3CC3)n2CC(N)=O)no1 | -5.73% |
| O=C(c1ccccc1)C1CCN(C(=O)CC2COCCN2)CC1 (stereo not given) | 1.36% |
| CCc1cc(N2CCC(NCCc3nc(C)c(C)s3)CC2)nc(C)n1 | 4.15% |
| Cc1nn(C)c(C)c1C1COCCN1C(=O)CSC(C)(C)C (stereo not given) | -7.18% |
| Cc1nc(C)c(C(=O)N2CCc3c(C)cccc32)o1 | 4.71% |
| CCS(=O)(=O)Nc1ccc2[nH]c(C3CCC3)nc2c1 | -4.1% |
| CC(C)N(Cc1ccccn1)C(=O)CCC(=O)c1ccc(F)cc1F | -0.0134% |
| COC(=O)C(NC(=O)c1ccc(C)cc1C)c1cccnc1 (stereo not given) | 2.32% |
| CN(C)C(C(=O)N1CCN(CCn2cccc2)CC1)c1ccc(F)cc1 (stereo not given) | -8.31% |
| Cc1cc(C)n(CC(C)NC(=O)C2(c3ccccc3F)CC2)n1 (stereo not given) | -3.82% |
| CC(NCc1cnc(N2CCOCC2)nc1)c1ccc(Cl)s1 (stereo not given) | 10.3% |
| O=C(Cc1ccc(Cl)cc1)N[C@@H]1CCC[C@@H](O)[C@@H]1O | 22.5% |

| Compound | Percent Effect |
| --- | --- |
| CN1CCCN(c2ccc(F)cc2CNC(=O)c2cccnc2)CC1 | 38.2% |
| CC(C)c1nnc2n1CCN(Cc1ccc3c(c1)OCO3)CC2 | 9.68% |
| COCc1ccccc1NC(=O)c1ccoc1 | -4.58% |
| CCN(Cc1cn(CC2CCNCC2)nn1)CC1CCCO1 (stereo not given) | 4.72% |
| NC(=O)C1CCN(c2ncccc2C(=O)N2CCc3ccccc32)C1 (stereo not given) | 2.58% |
| CCC1(CC)CC(=O)N(CC(O)c2cccc(F)c2)C1=O (stereo not given) | 12.2% |
| CNS(=O)(=O)c1ccc(CNC(=O)NCc2cc[nH]n2)cc1 | 2.83% |
| CN1CC2(CCN(C(=O)CCCOCc3ccccc3)C2)OC1=O (stereo not given) | 9.85% |
| Cc1nc2c(c(NC(C)c3nnn[nH]3)n1)Cc1ccccc1OC2 (stereo not given) | -6.31% |
| CCCN(CCC)C(=O)CN1CCCC1C(=O)N(C)C (stereo not given) | -3.78% |
| O=C1OCCCN1Cc1nc(-c2ccncc2)no1 | -2.07% |
| CC(NCc1cnc(N2CCN(C)CC2)nc1)c1ccc(F)cc1 (stereo not given) | -1.25% |
| CC(C)Oc1cccc(F)c1C(C(=O)O)N1CCCC1 (stereo not given) | 8.59% |
| Cn1ncnc1NCc1ccc(F)cc1 | -10.9% |
| Cc1ccc(CNC(=O)NCc2nccn2C)c(OC(C)(C)C)c1 | 11.3% |
| COc1cc(-c2cccc3c2OC(CN)C3)cc(OC)c1OC (stereo not given) | -5.11% |
| CC(C)c1nccc(CN(C)Cc2cccc(-n3cccn3)c2)n1 | -3.37% |
| CCC(O)CN1CCN(C(=O)CCSC)CC1 (stereo not given) | -2.43% |
| Cc1n[nH]c(C)c1CCN(C)C(=O)c1ccc(CN2CCCCC2)cc1 | -2.68% |
| CCn1ncnc1C1CC(=O)NCc2nc(N3CCOCC3)sc21 (stereo not given) | -10.6% |
